{"source": "PubChem BioAssay AID2315", "about": "(National Center for Advancing Translational Sciences (NCATS), 2010)", "note": "The campaign covered roughly 290,000 compounds. About 27,000 (9.3%) were called active. What follows is part of a selection rich in actives, with near analogues and random picks from the rest. Values without a mark were called inactive. Rule as the data show it: active = inhibition mostly above about 28% (no sharp cut-off); inactive = mostly below about 43%.", "data": [{"test": "A qHTS for Small Molecule Inhibitors of Shiga Toxin; also: 0% is about no effect", "details": "Vero cells, Shiga toxin protein synthesis inhibition reporter; at 38.7 µM, stronger effect = higher value", "values": [{"smiles": "COc1cccc(CNC(=O)c2cccnc2Sc2ccc(Cl)cc2)c1", "inhibition": "-40.4%"}, {"smiles": "COc1ccc(NC(=O)[C@H](NC(=O)[C@@H]2Cc3ccccc3CN2)c2ccccc2)cc1", "inhibition": "-2.7%"}, {"smiles": "COc1ccccc1NC(=O)CCC(=O)OC(C)C(=O)c1ccccc1", "note": "(stereo not drawn)", "inhibition": "-0.996%"}, {"smiles": "CCn1c(Cc2cccs2)nnc1SCC(=O)c1ccc(C)cc1", "inhibition": "41.4% (active)"}, {"smiles": "COC(=O)c1ccc(N2CCOCC2)c(NC(=O)c2ccc(Br)o2)c1", "inhibition": "31.4%"}, {"smiles": "O=C(CC1C(=O)NCCN1C(=O)c1ccc([N+](=O)[O-])cc1)Nc1cccc(Cl)c1", "note": "(stereo not drawn)", "inhibition": "-30.7%"}, {"smiles": "Cc1ccccc1OCC(=O)Nc1nc(C)c(C(=O)N(C)C)s1", "inhibition": "13.1%"}, {"smiles": "CC(C)Cn1c(N)c(C(=O)NCc2cccs2)c2nc3ccccc3nc21", "inhibition": "-13.1%"}, {"smiles": "c1c2c(cc3sc(N4CCCCC4)nc13)OCCO2", "inhibition": "14.5%"}, {"smiles": "Cc1ccc(S(=O)(=O)N(C)CC(=O)NCCc2c[nH]c3ccccc23)cc1", "inhibition": "-2.21%"}, {"smiles": "CCOc1ccc2nc(N(CCCN(C)C)C(=O)c3ccc(C(=O)c4ccccc4)cc3)sc2c1", "inhibition": "-6%"}, {"smiles": "COc1ccc2oc(=N)c(C(=O)Nc3ccc(Br)cc3)cc2c1", "inhibition": "14.3%"}, {"smiles": "COc1cccc(CSc2nc3nc(C)cc(C)n3n2)c1", "inhibition": "-3.55%"}, {"smiles": "CCC(C)c1ccccc1NC(=O)CN(C)CC(=O)Nc1ccccc1SC", "note": "(stereo not drawn)", "inhibition": "-5.67%"}, {"smiles": "O=C(NCCCn1ccnc1)C1CCCN(S(=O)(=O)c2cc(Cl)ccc2Cl)C1", "note": "(stereo not drawn)", "inhibition": "-13%"}, {"smiles": "Cc1cccc(NC(=O)C2CCCN(C(=O)NCc3ccccc3)C2)c1C", "note": "(stereo not drawn)", "inhibition": "14.7%"}, {"smiles": "O=C(Nc1ccccc1F)c1ccccc1-c1ccccc1", "inhibition": "7.36%"}, {"smiles": "Cc1cccc(C(=O)N2CCN(S(=O)(=O)N3CCCCC3)CC2)c1", "inhibition": "12.6%"}, {"smiles": "CCn1c(SCC(=O)Nc2nccs2)nnc1-c1ccco1", "inhibition": "-6.37%"}, {"smiles": "CC(NC(=O)c1cc(=O)[nH]c2ccccc12)c1ccc(F)cc1F", "note": "(stereo not drawn)", "inhibition": "9.23%"}, {"smiles": "Cc1ccc(NC(=O)c2ccccn2)cc1S(=O)(=O)N1CCOCC1", "inhibition": "28%"}, {"smiles": "COc1ccc(C(=O)Nc2ccccc2C(=O)N/N=C/c2ccccc2OC)cc1", "inhibition": "89.2% (active)"}, {"smiles": "O=C(CSCc1ccc(Cl)cc1)N1CCCCC1", "inhibition": "91.4% (active)"}, {"smiles": "CN(C)c1ccc(/C=N/NC(=O)C(O)c2ccc(Br)cc2)cc1", "note": "(stereo not drawn)", "inhibition": "20.6%"}, {"smiles": "COc1cc(CN2CCC(n3nccc3NC(=O)CCCc3ccccc3)CC2)ccc1O", "inhibition": "7.77%"}, {"smiles": "C(=N\\Nc1ccc2ccccc2n1)/c1ccc2c(c1)OCO2", "inhibition": "4.21%"}, {"smiles": "O=C(Nc1ccc2sc3ccccc3c(=O)c2c1)c1ccccc1Cl", "inhibition": "93.9% (active)"}, {"smiles": "CCCn1c(C(O)c2ccc(OCC)cc2)nc2ccccc21", "note": "(stereo not drawn)", "inhibition": "-6.45%"}, {"smiles": "COc1ccc(OC)c(NC(=O)c2ccc3c(c2)C(=O)N(c2ccc(OC(C)=O)cc2)C3=O)c1", "inhibition": "-4.38%"}, {"smiles": "CC(C)c1ccc(N(C(=O)c2ccco2)C(C(=O)NC2CCCC2)c2cccnc2)cc1", "note": "(stereo not drawn)", "inhibition": "22.5%"}, {"smiles": "O=C(COC(=O)c1ccc(N2CCCC2=O)cc1)c1ccc(OC(F)F)cc1", "inhibition": "-2.32%"}, {"smiles": "O=C(Nc1ccncc1)c1ccccc1[N+](=O)[O-]", "inhibition": "5.85%"}, {"smiles": "O=C(N/N=C\\C1CC=CCC1)c1ccc(Br)o1", "note": "(stereo not drawn)", "inhibition": "67.4% (active)"}, {"smiles": "COc1ccc(N(CC(=O)NC(C)(C)C)C(=O)c2ccco2)cc1", "inhibition": "-10.7%"}, {"smiles": "CCOC(=O)C1(CCOc2ccccc2)CCN(Cc2cc(OC)cc(OC)c2)CC1", "inhibition": "-16.1%"}, {"smiles": "CCN(CC)c1ccc2oc(=O)c(C)nc2c1", "inhibition": "22% (active)"}, {"smiles": "Cn1cc(C(=O)NCc2ccccc2F)cn1", "inhibition": "14.6%"}, {"smiles": "COc1cccc(C2Nc3cccc4cccc(c34)N2)c1", "inhibition": "-2.47%"}, {"smiles": "COc1ccc(/C=C(\\C#N)c2c[nH]c3ccccc23)cc1", "inhibition": "68% (active)"}, {"smiles": "Cc1ccc(-c2nnc(Nc3ccc(C(=O)N(C)C)cc3)c3ccccc23)cc1S(N)(=O)=O", "inhibition": "1.45%"}, {"smiles": "CCn1c(SCC(=O)c2ccc3ccccc3c2)nnc1-c1cccs1", "inhibition": "-3.35%"}, {"smiles": "Cn1ncc(Br)c1C(=O)NCc1cccs1", "inhibition": "20.7%"}, {"smiles": "CCOC(=O)Cn1c(=O)n(Cc2ccc(OC)cc2)c(=O)c2cccnc21", "inhibition": "-6.29%"}, {"smiles": "CCOC(=O)/C(C#N)=C/c1ccc(N2CCCCC2)cc1", "inhibition": "111% (active)"}, {"smiles": "CC(C)=NN1C(=O)c2ccccc2NC1(C)C", "inhibition": "91.4% (active)"}, {"smiles": "CN(Cc1ccccc1)C(=O)c1ccc(NC2=NC3CS(=O)(=O)CC3S2)cc1", "note": "(stereo not drawn)", "inhibition": "-3%"}, {"smiles": "Cc1noc(C)c1C(=O)N1CCOCC1", "inhibition": "-7.37%"}, {"smiles": "Cc1[nH]n(-c2ccc([N+](=O)[O-])cc2)c(=O)c1C=NCCN1CCN(C(=O)c2ccccc2F)CC1", "inhibition": "-12.7%"}, {"smiles": "O=C(Nc1cccc(-c2nc3ncccc3o2)c1)c1ccco1", "inhibition": "1.9%"}, {"smiles": "Cc1nc(-c2ccc(F)cc2)c(CC(=O)N2CCN(S(=O)(=O)c3ccc(F)cc3)CC2)s1", "inhibition": "26.6%"}, {"smiles": "O=C1CCC(CCC(=O)N2CCCC(C(=O)c3ccc(Cl)cc3)C2)=NN1", "note": "(stereo not drawn)", "inhibition": "12.9%"}, {"smiles": "Cc1ccc(NC(=O)c2ccc(Oc3ncccn3)cc2)cc1", "inhibition": "54.9% (active)"}, {"smiles": "CN(C)c1ccc(C2N(C)C(=O)c3ccccc3N2C)cc1", "note": "(stereo not drawn)", "inhibition": "-12.6%"}, {"smiles": "O=C(CCc1nnc2ccc(NCc3ccccc3Cl)nn12)NCC1CCN(C2CCCC2)C1", "note": "(stereo not drawn)", "inhibition": "8.94%"}, {"smiles": "O=C(Cn1nc(C(F)(F)F)c2c1CCC2)NCc1ccc(F)cc1", "inhibition": "-2.3%"}, {"smiles": "Cc1ccc(OCC(=O)Nc2ccccc2C(=O)NC2CC2)cc1C", "inhibition": "-4.84%"}, {"smiles": "COc1ccccc1C(=O)NCc1nnc(SC(C)C(=O)Nc2nccs2)n1C", "note": "(stereo not drawn)", "inhibition": "10.7%"}, {"smiles": "O=C(NC1CCCC1)C(c1c(F)cccc1Cl)N(C(=O)c1csnn1)C1CC1", "note": "(stereo not drawn)", "inhibition": "-2.62%"}, {"smiles": "Cc1noc(C)c1CCC(=O)N1CCCC(CO)(Cc2ccccc2)C1", "note": "(stereo not drawn)", "inhibition": "98.7% (active)"}, {"smiles": "CCCc1ccc(OCC(=O)NNC(=S)NC(=O)c2ccco2)cc1", "inhibition": "-7.48%"}, {"smiles": "CC1CCN(C(=O)C2CCN(S(=O)(=O)N3CCC4(CC3)OCCO4)CC2)CC1", "inhibition": "-15.9%"}, {"smiles": "CCc1cc2c(=O)c(-c3ccon3)c(N)oc2cc1OC", "inhibition": "82.2% (active)"}, {"smiles": "CCOc1ccc(NC(=O)Nc2cc(C)on2)cc1", "inhibition": "91.1% (active)"}]}]}
